PP1 inh: blocks human PP1-alpha phosphatase, a PP5 counter-screen. P62136. AID 2235. hit rate 0.9% among 320,000. inhibition, % at 6.7 µM. purified PP1alpha, OMFP fluorescence;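 active = inhibition above the mean inhibition of all tested compounds plus 3 SD, computed separately for each screening campaign, cut at about 15% in these data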
Target sequence (P62136 whole entry, looked up): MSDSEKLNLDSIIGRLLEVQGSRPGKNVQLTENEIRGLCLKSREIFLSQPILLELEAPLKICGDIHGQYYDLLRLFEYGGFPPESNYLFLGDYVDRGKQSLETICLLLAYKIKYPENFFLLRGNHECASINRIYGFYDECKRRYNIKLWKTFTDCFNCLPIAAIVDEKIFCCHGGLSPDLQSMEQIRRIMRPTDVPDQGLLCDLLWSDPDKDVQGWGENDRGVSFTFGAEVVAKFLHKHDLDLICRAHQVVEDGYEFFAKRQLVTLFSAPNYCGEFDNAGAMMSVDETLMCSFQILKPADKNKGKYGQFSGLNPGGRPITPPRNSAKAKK
Calb FLC: C. albicans growth modulation with fluconazole. C. albicans CaCi-2 (fluconazole-resistant clinical isolate) + fluconazole, Alamar Blue growth, 48 h. growth inhibition, % (test concentration not listed). hit rate 0.57% among 300,000;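 active = growth inhibition above about 58% in most replicates, limit read from the data, passing the limit was not always enough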;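 also: all wells also contain fluconazole at 8 µg/ml as a sub-toxic cotreatment; 0% = median of DMSO wells and 100% = median of geldanamycin control wells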
CSC inhib: cancer stem cell inhibition; cancer stem cell-like cells viability, luminescence; inhibition, % at 7.5 µM; hit rate 1.1% among 300,000; AID 2717; in the data active = inhibition above about 75%; tested in HMLE shEcad cells
Mdm2 MdmX PPI: disrupts the human Mdm2-MdmX interaction. O15151+Q00987. SaOS-2 split-luciferase Mdm2/MdmX complementation, luminescence. inhibition, % at 8 µM. hit rate 3% among 330,000. AID 485346;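 active = inhibition of at least 50% at 8 µM in the primary screen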
PP5 inh: PP5 (human) phosphatase inhibition; hit rate 0.18% among 320,000; inhibition, % at 6.7 µM; purified PP5c, OMFP substrate fluorescence; AID 1987; P53041;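 active = inhibition above the campaign's mean inhibition across all tested compounds plus 3 SD, cut at about 9.5% in these data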;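 also: 0% = DMSO only and 100% = 100 µM cantharidin control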
Beta cell apopt: blocks beta cell apoptosis; INS-1E cytokine-induced death, ATP luminescence, 48 h; percent of positive-control rescue, neutral wells zero; protection from apoptosis, % (no concentration beside the values); hit rate 0.8% among 300,000; AID 435005;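 active = Every replicate reaches about 75%, or at least half do and their mean reaches it too, limit read from the data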;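 also: 0% = cytokine-treated negative control wells and 100% = positive control rescue; higher means more ATP so stronger rescue from cytokine killing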
Mdm2-MdmX conf: confirmation of human Mdm2/MdmX interaction inhibitors; shares compounds with Mdm2 MdmX PPI; Mdm2-MdmX binding, luminescent assay; inhibition, % at 8 µM; hit rate 55% among 10,000; AID 489028; in the data active = inhibition above about 40%
Full FLuc ctr: counter-screen for Mdm2/MdmX inhibitors: full-length luciferase; shares compounds with Mdm2 MdmX PPI; SaOS-2 full-length luciferase counterscreen, luminescence; inhibition, % at 8 µM; hit rate 77% among 6,200;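 active = mean inhibition at 8 µM reaching about 37%, which flags the compound as non-specific, limit read from the data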;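 also: p53-null SaOS-2 cells with luciferase driven by a doxycycline-inducible promoter; compound on cells about two nights before reading with doxycycline added after day one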
Numbers without * were called inactive; u = inconclusive; x = no result shown. Most compounds without a hit are left out; they make up all but 4.9% or so of the library.

SMILES	PP1 inh	Calb FLC	CSC inhib	Mdm2 MdmX PPI	PP5 inh	Beta cell apopt	Mdm2-MdmX conf	Full FLuc ctr
COc1ccc(-c2nn(-c3ccccc3)cc2C(=O)N/N=C/c2ccc([N+](=O)[O-])o2)cc1	-1.2	8.0	-0.8	58.4*	0.6	46.7	52.8*	52.3*
CCCN(CCC)c1ncnc2nc[nH]c12	-1.3	3.1	-19.9	71.8*	0.3	-9.8	64.0*	34.6
COc1cc(CN(C)CC2CCCN(CCc3ccccc3F)C2)cc(Cl)c1OC (stereo not drawn)	x	0.4	x	33.2	x	x	x	x
NC(=O)c1nc(-c2cccs2)nc2c1[nH]c(=O)n2-c1ccc(F)cc1	-0.3	2.5	17.6	100.3*	3.2	42.1	67.0*	81.5*
COc1ccc(-c2nc(-c3cccc(C)c3)nc(N3CCN(C)CC3)c2C#N)cc1	3.0	-4.4	-7.4	65.7*	0.2	2.8	74.3*	56.5*
Cc1ccc(NC(=O)c2ccc(N/N=C/c3cccc(O)c3)c([N+](=O)[O-])c2)cc1	-1.9	-6.0	47.6	77.1*	4.5	62.7	47.6*	76.2*
CCCn1c2ccccc2c2cnn(CC(=O)N3CCN(C4CCCCC4)CC3)c(=O)c21	-1.7	-2.8	0.7	55.4*	0.3	1.1	30.2	x
CN1CCN(/N=C/c2ccc(OCc3ccccc3)cc2)CC1	-3.6	-4.6	u	-35.7	0.1	-0.1	x	x
Cc1ccc2c(c1)-c1c(ssc1=S)C(C)(C)N2C(=O)CSc1nncn1C	-0.3	-4.6	8.7	4.7	0.8	2.0	x	x
Cc1ccc(C)c(CN2C(=O)c3ccccc3S(=O)c3ccc(C(=O)N4CCN(c5ccccn5)CC4)cc32)c1 (stereo not drawn)	5.8	17.2	51.9	99.1*	2.2	7.6	88.5*	53.6*
O=C(C/C=N\O)Nc1ccc(Oc2ccccc2)cc1	-0.7	2.0	-4.3	-1.0	-0.3	-5.9	x	x
COc1cc(NC(=S)NC(=O)c2cc(C)cc(C)c2)ccc1NC(=O)c1cccs1	1.4	0.8	13.6	16.9	2.2	21.9	x	x
O=[N+]([O-])c1ccc(N/N=C/c2cn(-c3ccccc3)nc2-c2ccccc2)cc1	2.6	-6.9	29.4	57.4*	4.6	14.6	39.2	52.2*
CC(=O)n1cc([C@H]2C=C(C(=O)Nc3ccccc3)O[C@@H](OCc3ccc(CO)cc3)C2)c2ccccc21	2.3	-1.4	28.4	73.0*	0.0	23.4	39.7	70.5*
CC(C)C[C@@]12C(=O)N(c3ccc(Br)cc3)C(=O)N1[C@H](c1ccc(Br)cc1)[C@@H]1C(=O)N(C(C)(C)C)C(=O)[C@@H]12	2.0	8.5	9.1	60.2*	5.6	10.9	70.5*	51.9*
Cc1ccc(Nc2nnc(SCC(=O)Nc3ncc(S(=O)(=O)c4ccc([N+](=O)[O-])cc4)s3)s2)cc1	1.9	-2.1	x	62.1*	1.2	1.2	15.9	x
C=CCN(C(=O)CCC(=O)Nc1cc(C)on1)C(C(=O)NC(C)(C)CC)c1cccc(OC)c1OC (stereo not drawn)	-0.8	7.7	x	-22.3	-1.2	2.8	x	x
COc1cc([N+](=O)[O-])ccc1NC(=O)CC1SC(=Nc2ccc(F)cc2)N(CCC2=CCCCC2)C1=O (stereo not drawn)	-1.8	-21.7	u	76.9*	0.8	110.5*	85.3*	64.8*
CCOc1ccc(C(=O)NCC(=O)OCCN2C(=O)c3ccccc3C2=O)cc1OCC	-3.5	x	4.2	-13.2	3.3	3.1	x	x
NNC(=O)c1cc2ccccc2cc1NS(=O)(=O)c1ccccc1	3.1	20.4	-6.6	-11.1	2.6	-4.2	x	x
Cc1c(C(=O)N2CCN(c3ccc(F)cc3)CC2)sc2ncnc(N3CCN(c4ccccn4)CC3)c12	2.0	11.2	13.6	52.8*	3.5	11.2	28.9	61.5*
C/C(=N\OCC(=O)Nc1nc2ccccc2s1)c1ccccc1	0.2	-15.1	4.0	17.1	2.1	-4.8	x	x
CC(C)C(CCNC1CCN(C)CC1)c1ccc(Cl)cc1 (stereo not drawn)	-2.1	-24.9	x	76.5*	0.0	x	55.8*	54.2*
CC(c1ccccc1)N1CCN(C(=O)CCl)CC1 (stereo not drawn)	-1.4	-13.8	4.1	25.7	-1.1	4.8	x	x
O=C(CSCc1ccccc1Br)N/N=C/c1ccc2c(c1)OCO2	-0.5	-2.6	17.7	27.5	3.5	1.8	x	x
SMILES	PP1 inh	Calb FLC	CSC inhib	Mdm2 MdmX PPI	PP5 inh	Beta cell apopt	Mdm2-MdmX conf	Full FLuc ctr
CC1(C)C(=O)Nc2ccccc2N1C(=O)Cn1ncc(Cl)c(Cl)c1=O	6.8	6.8	u	100.4*	-1.3	-21.3	91.2*	39.9*
O=C(NNC(=O)C(c1ccccc1)c1ccccc1)c1ccccn1	0.2	-61.2	27.1	66.0*	-0.3	70.2	66.2*	41.5*
COC(=O)c1c(NC(=O)/C=C/C(=O)O)sc(C)c1-c1ccc(C)c(C)c1	7.0	-4.6	45.6	53.4*	1.9	3.6	21.9	x
COc1cc(OC)cc(C(=O)NCC2CCCN(C(=O)c3oc(C)cc3C)C2)c1 (stereo not drawn)	-2.4	2.2	-6.2	9.8	2.8	-2.7	x	x
CN(C)CCCNC(=O)C[C@H]1C[C@H](C(=O)N2CCCCC2)[C@@]2(CCc3ccccc3)c3[nH]c4cc(-c5ccco5)ccc4c3CCN2C1=O	x	x	x	59.3*	x	x	52.5*	44.5*
CNc1nc(NN)nc(Nc2ccccc2)n1	-0.4	-14.3	-1.1	9.1	0.6	1.0	x	x
COc1ccccc1C(=O)Nc1nnc(SCC(=O)NC2CCCC2)s1	4.5	0.5	15.2	-102.0	-0.8	4.5	x	x
CCOC(=O)c1c(NC(=O)COc2ccccc2F)sc2c1CC(C)(C)NC2(C)C	1.1	7.6	45.0	83.5*	-0.4	x	71.8*	63.3*
O=C(O)CN1C(=O)/C(=C/C=C/c2ccccc2)SC1=S	2.3	0.1	-6.8	-26.1	2.6	-2.4	x	x
CC(/C=C(\NC(=O)c1ccccc1)C(=O)N=Nc1c(O)[nH]c2ccc(C)cc12)=C\c1ccccc1	0.1	50.2	15.0	64.3*	1.4	34.0	46.7*	81.9*
COCCNC(=O)c1ccc(N2CC3CC(C2)c2cccc(=O)n2C3)c(NC(=O)c2ccc(Br)o2)c1 (stereo not drawn)	-1.0	-6.3	7.3	1.4	-0.9	-3.1	x	x
O=C(COC(=O)CCSc1ccccc1)NCc1ccc(F)cc1	2.0	3.1	-18.2	-16.5	2.5	-0.5	x	x
O=C(Cc1c(Cl)cccc1Cl)OCC(=O)N1CCOCC1	x	x	-5.5	11.9	x	-5.1	x	x
COc1ccc(CC2S/C(=N/N=C/c3ccccc3O)NC2=O)cc1 (stereo not drawn)	5.8	-13.3	u	43.9	0.8	56.8	x	x
C/C(=N\NC(=O)CCCNc1ccc(C)cc1)c1ccccn1	-4.0	-2.9	34.3	62.3*	-1.3	53.8	55.2*	47.0*
O=C(CCl)N1CCCC1c1ccc2c(c1)OCCO2 (stereo not drawn)	-4.1	8.0	-1.8	75.1*	-0.6	-1.9	32.9	42.6*
COc1ccc(S(=O)(=O)NCC(=O)N(CC(=O)NCC2CCCO2)Cc2ccc(F)cc2)cc1 (stereo not drawn)	-0.8	-16.8	-1.9	-4.6	0.6	-20.9	x	x

Screening data from PubChem BioAssay.
